Max response, negative = inhibition and Potency data for 55 compounds are collected here from PubChem BioAssay AID1476 (National Center for Advancing Translational Sciences (NCATS), 2009).

Several values for one entry are separate records, joined by “and”; a condition that tells them apart may be missing. Equal entries are not always repeated. About 4,500 (2.2%) of roughly 200,000 compounds were called active. Not shown: some 12% with an inconclusive outcome. The call rests on the fitted dose curve; in most records, active means well fitted inhibition curve with a large enough effect; inconclusive means small, poorly fitted or top-dose-only effect, or effect the other way; inactive means flat fitted curve, though single readings scatter. The sample as a whole holds a higher share of actives than the screen did. More than one record can exist for a structure, and the calls need not agree.
Potency means the concentration at half of the fitted maximal effect.

Sequence of Cruzipain (Trypanosoma cruzi) (P25779 123-467 limits assumed): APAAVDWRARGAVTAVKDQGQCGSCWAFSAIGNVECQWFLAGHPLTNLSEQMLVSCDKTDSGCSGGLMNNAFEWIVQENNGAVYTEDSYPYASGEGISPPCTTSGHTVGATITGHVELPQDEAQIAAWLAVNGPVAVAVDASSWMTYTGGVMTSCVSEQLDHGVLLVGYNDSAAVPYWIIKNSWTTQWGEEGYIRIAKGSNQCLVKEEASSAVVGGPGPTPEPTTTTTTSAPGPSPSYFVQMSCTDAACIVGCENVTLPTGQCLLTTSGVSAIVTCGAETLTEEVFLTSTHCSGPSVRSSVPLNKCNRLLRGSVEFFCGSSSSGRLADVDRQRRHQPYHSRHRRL

The target of the assay is Cruzipain (Trypanosoma cruzi) (UniProt P25779). Put plainly: qHTS Assay for Promiscuous and Specific Inhibitors of Cruzain (without detergent). Further: nearly all actives have a fitted effect of over 40% in size. To be noted: purified cruzain, Z-FR-AMC fluorescence, no detergent. The protocol:
Cruzain is a cysteine protease from the tropical parasite Trypanosoma cruzi. Dual qHTS experiment was performed against the NCGC compound collection in order to 1) identify novel inhibitors of the enzyme and 2) profile the compound collection for promiscuous inhibitors operating via colloidal aggregation (by performing detergent-free and detergent-containing comparison screens). Cruzain was assayed by the use of fluorogenic coumarin-based substrate Z-FR-AMC: proteolytic cleavage releases AMC, whose fluorescence is measured at 360 nm excitation and 450 nm emission. Purified cruzain was supplied by the labs of Prof. James McKerrow and Brian Shoichet, UC San Francisco.
This assay had 0.00005% Triton X-100 concentration. See also releated assay "qHTS Assay for Promiscuous and Specific Inhibitors of Cruzain (with detergent)" with 0.01% Triton X-100.
See following references for additional details:
Assay Provider: Shoichet, Brian; University of California, San Fancisco
Screening Center PI: Austin, C.P.
Screening Center: NIH Chemical Genomics Center [NCGC]
Buffer: 100 mM Sodium Acetate, pH 5.5, 5 mM DTT, Triton X-100 concentration: 0.01%.
Buffer in columns 3 and 4 as negative control (no enzyme).
Substrate solution: 2 uM final concentration of Z-FR-AMC (catalog number I-1160, Bachem) dispensed throughout the plate.
Enzyme: 1.5 nM Cruzain final concentration in columns 1, 2, 5-48. Column 1 is neutral (100% activity). Column 2 contained titration of covalent inhibitor K11777, starting concentration 1 mM, then 1:2 dilution in duplicate).
Three uL of enzyme or buffer were dispensed to 1536-well Greiner black solid bottom plates. Compounds and controls (23 nL) were transferred via Kalypsys PinTool. The plates were incubated for 15 min at room temperature, and then 1 uL of substrate solution was added to start the reaction. The plates were immediately transferred to and read 4 times every 30 seconds for 2 min on ViewLux High-throughput CCD imager (Perkin-Elmer) using 360 nm excitation and 450 nm emission fluorescence protocol. The fluorescence intensity difference between the third and the first time points (time lapse of 60 seconds) was used to compute reaction progress.
Take `CC(C)Nc1nnc(SCC(=O)c2c[nH]c3ccccc23)s1`: the max response, negative = inhibition is -13.7% (inactive).

`COc1ccc(OC)c(-n2nnc3c(sc4nc(C)c(Br)c(C)c43)c2=O)c1`: the max response, negative = inhibition is 15.9% (inactive).

`Cc1ccc(-c2nc(SCc3ccc(Br)cc3)n3[nH]c(=O)cc3n2)cc1`: the max response, negative = inhibition was -0.81% (inactive).

With `O=C(/C=C/c1ccccc1)c1ccccc1O`, the max response, negative = inhibition is 9.27% (inactive) and -2.28% (inactive).

In the case of `CCOc1ccc(NC(=O)CSc2ncnc3c2sc2ccccc23)cc1`, the Potency is 25.1 µM (active) and the max response, negative = inhibition is -8.47% (inactive).

In the case of `CNC(=S)NNC(=O)c1sccc1OCc1ccccc1`, the max response, negative = inhibition was -0.842% (inactive).

Consider `Cc1cc(N2CCN(S(=O)(=O)c3ccc(C)c(C)c3)CC2)c2ccccc2n1`, for which the max response, negative = inhibition is 1.17% (inactive).

Regarding `CC(C)c1ccc(Cn2c(COc3ccccc3)nc3ccccc32)cc1`, the max response, negative = inhibition was -13.5% (inactive).

With `CC(=O)Nc1ccc(S(=O)(=O)N2CCN(c3ccccc3)CC2)cc1`, the max response, negative = inhibition is 4.93% (inactive).

Regarding `Cc1ccc(-c2nc3ccccc3[nH]2)cc1N`, the max response, negative = inhibition was 0.934% (inactive).

Turning to `CCn1c(/C=N/NC(=O)c2ccc(OC)cc2)nc2ccccc21`, the max response, negative = inhibition was -22.8% (inactive).

Regarding `Cc1ccc(OCCCC(=O)Nc2ccc(N3CCOCC3)cc2)cc1`, the max response, negative = inhibition is -0.526% (inactive).

For `c1ccc2[nH]c(NCCN3CCOCC3)nc2c1`, the max response, negative = inhibition was -8.64% (inactive).

For `COc1ccccc1CNC(=O)NCc1noc2ccc(C)cc12`, the max response, negative = inhibition is -3.84% (inactive).

On to `O=C(O)c1ccc(NC(=O)c2cccs2)cc1`, for which the max response, negative = inhibition was -2.86% (inactive).

As to `Cc1csc(NC(=S)Nc2cccc(Cl)c2)n1`, the max response, negative = inhibition was -0.724% (inactive).

As to `CCc1nnc(NC(=O)c2cccs2)s1`, the max response, negative = inhibition was -8.43% (inactive).

With `COc1cc(NS(=O)(=O)c2ccccc2)ccc1-n1nc(C)cc1C`, the max response, negative = inhibition was 4.04% (inactive).

In the case of `Cc1ccc(Cl)cc1NC(=O)CSc1nccn1C`, the max response, negative = inhibition is 1.47% (inactive).

`COc1cccc(/C=N\NC(=O)C2=NNC(=O)C2C)c1O` (stereo unspecified): the max response, negative = inhibition is 14.7% (inactive).

`CCn1c(C(=O)Nc2cc(Cl)ccc2C)cc2sc(Cl)cc21`: the max response, negative = inhibition is 4.79% (inactive).

Consider `O=C(c1ccccc1F)N1CCC(c2nc3c(nnn3Cc3cccc(F)c3)c(=O)[nH]2)CC1`, for which the max response, negative = inhibition is -6.41% (inactive).

Take `CCc1nn(CC(=O)N2CCN(c3cccc(C(F)(F)F)c3)CC2)c(=O)c2cc3occc3n12`: the max response, negative = inhibition was -20.3% (inactive).

Turning to `O=C(Nc1c(C(=O)N2CCN(c3ccc(F)cc3)CC2)oc2ccccc12)c1ccco1`, the max response, negative = inhibition is -12.7% (inactive).

Regarding `O=C(CSc1nnc(Nc2ccccc2)s1)Nc1cccnc1Cl`, the max response, negative = inhibition was -18% (inactive).

Take `NS(=O)(=O)c1ccc(NC(=O)COC(=O)c2c3c(nc4ccccc24)/C(=C\c2ccc4c(c2)OCO4)CCC3)cc1`: the Potency is 20 µM (active).

Regarding `CNC(=S)N/N=C/c1ccc(OCc2ccccc2)c(Br)c1`, the Potency is 25.1 µM (active).

Turning to `COC(=O)c1ccc(CSc2nnc(NC(C)C)s2)cc1`, the max response, negative = inhibition is 5.53% (inactive).

Take `COc1cccc2c1cc1c(=O)n(CC(=O)N3CCN(c4ccccc4)CC3)nc(C)n12`: the max response, negative = inhibition is -2.78% (inactive).

For `COC(=O)c1c(NC(=O)CN2CCN(S(=O)(=O)c3ccccc3[N+](=O)[O-])CC2)sc2c1CCC(C)C2` (stereo unspecified), the Potency was 10 µM (active).

Regarding `Cc1ccc(-c2nc(-c3cccnc3)sc2CC(=O)Nc2ccc(C)c(Cl)c2)cc1`, the Potency was 25.1 µM (active).

For `COc1cccc(C(=O)Nc2ccc3oc(-c4ccc5ccccc5c4)nc3c2)c1`, the Potency is 12.6 µM (active).

On to `COC(=O)C(C)Oc1ccc2c(-c3cccc([N+](=O)[O-])c3)cc(=O)oc2c1` (stereo unspecified), for which the max response, negative = inhibition was 0.187% (inactive).

On to `O=C1N/C(=C/c2cccn2-c2ccccc2)C(=O)N1c1cccc(Cl)c1`, for which the Potency is 10 µM (active).

`CCOC(=O)CNC(=O)c1cc2c(=O)n3cccc(C)c3nc2s1`: the max response, negative = inhibition is -17.8% (inactive).

As to `O=C1N(Cc2ccccc2)c2ccc(Cl)cc2C1(O)c1c[nH]c2ccccc12` (stereo unspecified), the max response, negative = inhibition was 18.9% (inactive).

For `O=C(N/N=C/c1cc([N+](=O)[O-])ccc1O)/C(=C\c1cccs1)NC(=O)c1ccccc1`, the Potency was 20 µM (active).

`Cc1nn(CC(=O)NCCc2ccccc2)c(=O)c2c1sc1ccccc12`: the max response, negative = inhibition is -12% (inactive).

For `CCOC(=O)c1ccc(-c2ccc(/C=C(\C#N)C(=O)Nc3ccc(C)cc3)o2)cc1`, the max response, negative = inhibition is -9.9% (inactive).

For `O=C(Cn1cnc2c(nnn2Cc2ccc(F)cc2)c1=O)NCc1ccc2c(c1)OCO2`, the max response, negative = inhibition is -6.08% (inactive).

Turning to `Cc1noc(/C=C/c2ccco2)c1S(=O)(=O)N1CCC(C(=O)N2CCc3ccccc32)CC1`, the Potency was 15.8 µM (active).

Take `CCOC(=O)c1c(NC(=O)c2cccs2)sc(C)c1C`: the max response, negative = inhibition was 6.07% (inactive).

As to `CN(Cc1ccccc1)C(=O)c1cc2c(=O)n(C)c3ccccc3c2s1`, the max response, negative = inhibition is 3.44% (inactive).

Consider `Cc1ccc(S(=O)(=O)NCCC(=O)Nc2ccc(C)c(Cl)c2)cc1C`, for which the max response, negative = inhibition is -0.389% (inactive).

As for `CC(C)C(=O)Nc1cccc(C(=O)Nc2ccc3c(c2)OCO3)c1`, the max response, negative = inhibition is -8.97% (inactive).

`C/C(=N\Nc1nc2ccccc2[nH]1)c1cccs1`: the Potency was 25.1 µM (active).

In the case of `Cc1ccccc1NC(=O)Cn1c(=O)n(Cc2ccco2)c(=O)c2ccc(C(=O)NC3CCCC3)cc21`, the max response, negative = inhibition is 4.88% (inactive).

Regarding `O=C(c1ccc2c(c1)N(Cc1ccccc1)C(=O)c1ccccc1S2(=O)=O)N1CCC(Cc2ccccc2)CC1`, the max response, negative = inhibition was 1.2% (inactive).

Turning to `CCOc1ccccc1NC(=O)C1CCCN(S(=O)(=O)c2cn(C)cn2)C1` (stereo unspecified), the max response, negative = inhibition was -18.2% (inactive).

As for `CCCCOc1ccc(CN2C(=O)C(=O)c3cc(Br)cc(C)c32)cc1OC`, the max response, negative = inhibition is -26.4% (inactive).

Consider `COc1ccc(C(=O)Nc2cc(C)ccc2NC(=O)COc2ccccc2)cc1`, for which the max response, negative = inhibition is 2.68% (inactive).

For the compound `O=C(COc1ccc(/C=N/NC(=O)c2ccc(O)cc2)cc1)Nc1ccc([N+](=O)[O-])cc1`, the max response, negative = inhibition is -9.42% (inactive).

As to `NC(=O)CSc1nc2c(oc3ccccc32)c(=O)n1Cc1ccccc1`, the max response, negative = inhibition is 1.12% (inactive).

As to `CC(C)=C(NC(=O)c1ccco1)C(=O)NCCc1nc2ccccc2[nH]1`, the max response, negative = inhibition was -27.9% (inactive).

With `c1ccc(CSc2nnc(-c3ccco3)c(-c3ccco3)n2)cc1`, the Potency was 15.8 µM (active).
